This is a sample that favours compounds with a hit; in the whole collection about 1.8% have one here.
ERAP1 HTS inh: blocks human ERAP1 aminopeptidase activity; recombinant ERAP1, Leu-AMC fluorescence, 60 min; inhibition, % at 10.7 µM; hit rate 0.15% among 340,000;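 active means mean replicate inhibition of at least 30%, or all replicates individually reaching that 30% level; inactive means mean below 30% and not every replicate reaching it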;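 further: 0% = neutral control wells and 100% = L-leucinethiol positive control wells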
ERp5 inh: ERp5 (human) disulfide isomerase inhibition; AID 651711; hit rate 0.05% among 350,000; ERp5 insulin aggregation, absorbance 650 nm, 90 min; inhibition, % at 9.99 µM; Q15084;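 active means mean replicate inhibition above about 25%, with every replicate also reaching it, limit read from the data, passing the limit was not always enough; inconclusive means only one of those two criteria met; inactive means neither criterion met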
Target sequence (Q15084 whole entry, looked up): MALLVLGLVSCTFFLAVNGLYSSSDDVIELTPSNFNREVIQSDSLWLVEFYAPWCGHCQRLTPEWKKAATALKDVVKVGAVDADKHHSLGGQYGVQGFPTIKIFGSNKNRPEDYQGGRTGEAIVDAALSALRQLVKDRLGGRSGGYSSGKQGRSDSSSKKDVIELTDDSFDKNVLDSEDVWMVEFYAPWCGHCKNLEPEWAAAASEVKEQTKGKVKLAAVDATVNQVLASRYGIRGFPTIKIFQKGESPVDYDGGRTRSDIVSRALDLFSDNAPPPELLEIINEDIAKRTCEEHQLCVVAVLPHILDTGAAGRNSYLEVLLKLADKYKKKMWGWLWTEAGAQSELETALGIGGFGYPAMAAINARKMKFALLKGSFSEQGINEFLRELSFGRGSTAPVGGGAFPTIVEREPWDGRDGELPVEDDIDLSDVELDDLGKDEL
DENV2 CPE: DENV2-induced cell death inhibition; DENV2-infected cells, cytopathic effect rescue, plate reader; CPE inhibition, % at 9.99 µM; hit rate 1.7% among 350,000; AID 651640; in the data active means CPE inhibition above about 20%, passing the limit was not always enough; inconclusive means no clear call, values can overlap the other calls; tested in BHK-21 cells;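 further: 0% = median of neutral control wells and 100% = median of positive control wells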
PDI turbidity: PDI (human) enzyme inhibition; PDI insulin aggregation turbidity, A650, 90 min; inhibition, % at 10 µM; hit rate 0.052% among 350,000; AID 588391;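 active means mean inhibition across replicates of 30% or more, whatever share of single replicates reach that level; inconclusive means mean inhibition below 30% while every single replicate reaches 30%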
MLL AF4-AF9 inh: MLL-AF4/AF9 protein interaction inhibition. P42568. AlphaScreen, biotin-AF4 peptide binding to FLAG-AF9. inhibition, % at 10 µM. hit rate 0.47% among 350,000;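 active means every replicate reaching a set inhibition limit, whatever the replicate mean, cut at about 25% in these data; inconclusive means mean inhibition reaches that limit but some replicates miss it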;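 further: 0% = plate neutral control median and 100% = total signal loss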
* = called active by the depositor; ? = inconclusive; · = not tested or not shown; ! = not confirmed by another sample.

SMILES	ERAP1 HTS inh	ERp5 inh	DENV2 CPE	PDI turbidity	MLL AF4-AF9 inh
COCC(=O)N1CC[C@@H]2[C@H](CO)Nc3ccc(-c4cccc(C#N)c4)cc3[C@@H]21	2	10	44*	·	-3
C[C@H]1CN([C@@H](C)CO)C(=O)c2cc(NC(=O)Nc3ccccc3)ccc2O[C@@H]1CN(C)C(=O)Nc1ccc(C(F)(F)F)cc1	2	-4	22*	·	0
CC(C)NC(=O)N1[C@H](CO)[C@H]2c3ccccc3N(C(=O)Nc3ccccc3)C[C@H]21	0	1	21*	·	2
CO[C@H]1CN(C)C(=O)c2ccc(NC(=O)NC(C)C)cc2OC[C@H](C)NC[C@@H]1C	-3	0	30*	·	-5
C[C@@H]1CN([C@@H](C)CO)C(=O)c2ccccc2-c2ccccc2CO[C@@H]1CN(C)Cc1ccc2c(c1)OCCN2C	-3	1	5	·	37*
C[C@@H]1CCCCO[C@@H](CN(C)C(=O)Cc2ccccc2)[C@H](C)CN([C@@H](C)CO)C(=O)c2cc(NC(=O)c3ccncc3)ccc2O1	-4	0	-5	·	-2
CCOc1ccc(/C=C2\SC(=S)N(C(C(=O)O)c3ccccc3)C2=O)cc1OC (configuration not stated)	11	0	2	4	5
CCc1cc2c(=O)c(-c3nc4ccccc4n3C)c(C)oc2c(CN(CC)CC)c1O	·	·	·	-4	·
CCCN(C)C[C@H]1OCCCC[C@@H](C)Oc2ccc(NS(=O)(=O)c3cccs3)cc2C(=O)N([C@H](C)CO)C[C@@H]1C	-1	-3	-9	·	4
O=C(/C=C/c1cccs1)Nc1nc(-c2ccccc2)cs1	·	·	·	2	·
C[C@@H]1CN([C@H](C)CO)C(=O)c2cc(NS(=O)(=O)c3cccs3)ccc2O[C@@H](C)CCCCO[C@@H]1CN(C)S(C)(=O)=O	-1	5	-16	·	-1
CC(Nc1ccc(F)cc1)=[N+](C)CCNS(=O)(=O)c1ccc(Cl)cc1	39*	-6	0	-2	-10
NC(=O)[C@@H]1CC2(CC(c3cccc(NC(=O)COc4ccc(Cl)cc4)c3)=NO2)CN1C(=O)c1ccccc1 (some centres not stated)	-2	0	66*	-2	-22
CCC(=O)N1C[C@@H](C)[C@@H](OC)CN(C)C(=O)c2cc(NC(=O)C3CCOCC3)ccc2OC[C@@H]1C	-1	-5	-5	·	2
C[C@@H]1CN([C@H](C)CO)C(=O)c2cccc(NC(=O)CCCCCC(=O)Nc3ccccc3N)c2O[C@@H]1CN(C)Cc1ccc(-c2ccccc2)cc1	1	7	36*	·	-4
CO[C@@H]1CN(C)C(=O)c2ccc(NC(=O)Nc3cccc(F)c3)cc2OC[C@H](C)NC[C@H]1C	-13	-1	-4	·	3
CCN1[C@@H]2c3ccc(-c4ccncc4)c(=O)n3C[C@H]1[C@H](CO)[C@H]2C(=O)NCc1ccccc1	1	-1	-5	·	-16
NC(=O)C(CCC(=O)c1ccc(Br)cc1)S(=O)(=O)c1ccccc1 (configuration not stated)	0	2	31*	-5	-7
COc1cccc(S(=O)(=O)Nc2ccc3c(c2)[C@H]2C[C@@H](CC(=O)NCc4cccc(F)c4)O[C@@H](CO)[C@H]2O3)c1	2	-4	-6	·	3
CCCNC(=O)[C@@H]1[C@@H](CO)[C@@H]2Cn3c(cccc3=O)[C@H]1N2CCC(F)(F)F	3	-5	9	·	2
O=C(c1cnccn1)N1CC(=O)N2[C@H](CO)[C@H](c3ccc(C#CC4CCCC4)cc3)[C@@H]2C1	1	8	-13	·	0
O=C(Nc1ccc(F)cc1)N[C@@H]1CC[C@H](CC(=O)N2CCOCC2)O[C@H]1CO	-1	5	15	·	1
Cc1noc(C)c1S(=O)(=O)Nc1ccc2c(c1)C(=O)N([C@@H](C)CO)C[C@@H](C)[C@@H](CN(C)C(=O)Nc1ccc3c(c1)OCO3)O2	0	-1	-8	·	0
C[C@@H]1CN([C@@H](C)CO)C(=O)Cc2cc(NS(=O)(=O)c3ccccc3)ccc2O[C@H]1CN(C)C(=O)Nc1ccc(F)cc1	-1	-2	36*	·	0
O=C(Nc1ccc(Cl)cc1)N[C@H]1CC[C@@H](CCn2cc(Cc3ccccc3)nn2)O[C@H]1CO	-6	4	46*	·	1
SMILES	ERAP1 HTS inh	ERp5 inh	DENV2 CPE	PDI turbidity	MLL AF4-AF9 inh
N#C[C@@H]1[C@H](c2ccc(C#Cc3ccccc3F)cc2)[C@@H](CO)N1C(=O)C1CCC1	-1	3	-8	·	-3
C[C@@H]1CCCCO[C@H](CN(C)S(C)(=O)=O)[C@@H](C)CN([C@@H](C)CO)C(=O)c2cc(NS(=O)(=O)c3cn(C)cn3)ccc2O1	-2	-6	0	·	-2
CCCc1ccc2oc(C(=O)N(Cc3ccncc3)CC3CCCO3)c(C)c2c1 (configuration not stated)	3	-3	-6	4	1
C[C@H](CO)N1C[C@H](C)[C@H](CN(C)S(C)(=O)=O)OCCCC[C@H](C)Oc2ccc(NS(=O)(=O)c3cn(C)cn3)cc2C1=O	-3	2	0	·	-1
COc1ccc(NC(=O)N(C)C[C@H]2Oc3c(NS(=O)(=O)c4ccc(OC)cc4)cccc3C(=O)N([C@H](C)CO)C[C@@H]2C)cc1	-1	-6	28*!	-25	-2
Cc1cccnc1C(NC(=O)C1CCN(CCCc2ccccc2)CC1)c1ccc(Cl)cc1 (configuration not stated)	-10	5	20*	-3	6
COc1ccc(C(=O)CC(=O)C(=O)Nc2cccc([N+](=O)[O-])c2C)cc1	3	2	30*	-42	-3
CCCC(=O)Nc1ccc2c(c1)C(=O)N(C)C[C@H](OC)[C@@H](C)CN(Cc1ccc(-c3ccccn3)cc1)[C@@H](C)CO2	1	5	13	·	0
C/C=C/c1ccc([C@H]2[C@@H](CO)N(C(=O)NC(C)C)[C@H]2CN(C)C(=O)CC)cc1	·	-2	-8	·	-4
COc1ccccc1C(=O)/C=C/c1ccc(N2CCCCC2)c([N+](=O)[O-])c1	-2	-7	-10	-6	14
C[C@H](CO)N1C[C@H](C)[C@H](CN(C)C(=O)C2CC2)Oc2cc(C#CC3CCCC3)ccc2S1(=O)=O	2	0	-13	·	-16
COc1ccc2c3c([nH]c2c1)[C@@H](CO)N(Cc1cc(F)ccc1F)CC31CN(C(=O)CN(C)C)C1	-43	-3	18	·	-2
C[C@H](CO)N1C[C@H](C)[C@@H](CN(C)CC2CCCCC2)Oc2ccc(NS(=O)(=O)c3ccc(Cl)cc3)cc2CC1=O	-2	-1	8	·	11
COc1ccc2c3c(n(C)c2c1)[C@@H](CO)N(C(=O)Nc1ccc(F)cc1)CC31CCN(Cc2ccccn2)CC1	0	0	14	·	29*
CCc1nc(Sc2nnnn2-c2ccccc2)c2c3c(sc2n1)CCCC3	1	-1	-10	11	47*
C[C@@H]1CN([C@H](C)CO)C(=O)c2cc(NC(=O)Cc3ccccc3)ccc2O[C@@H](C)CCCCO[C@@H]1CN(C)C(=O)C1CCCCC1	1	-3	5	·	0
COCC[N+]1(C)CCCCC1	89*	2	·	-1	-1
COc1ccc(COC(=O)C2=C(C)NC(=O)NC2c2ccccc2F)cc1 (configuration not stated)	-1	0	39*	0	-4
CC(=O)Nc1ccc(NC(=O)CSCc2ccccc2Cl)cc1	2	2	-6	19	-1

Compound activity (PubChem BioAssay)
